# Experimental data: article PMC7862700, “An all-to-all approach to the identification of sequence-specific readers for epigenetic DNA modifications on cytosine”
# How the values were obtained:
# Test in all cases: DAPPL (digital affinity profiling via proximity ligation, sequencing); 10 mM Tris-HCl pH 7.5, 50 mM NaCl, 1 mM DTT, 4% glycerol, room temperature, 30 min; GST-TFs on glutathione beads, 16-mer random dsDNA library, 0.1% formaldehyde crosslink after washing; high values mean tight binding
# [1] = target: T1, FLI1 (Homo sapiens, UniProt Q01543 1-452); conditions: protein: recombinant; tags: N-terminal GST; dsDNA, one strand shown
# T1 sequence: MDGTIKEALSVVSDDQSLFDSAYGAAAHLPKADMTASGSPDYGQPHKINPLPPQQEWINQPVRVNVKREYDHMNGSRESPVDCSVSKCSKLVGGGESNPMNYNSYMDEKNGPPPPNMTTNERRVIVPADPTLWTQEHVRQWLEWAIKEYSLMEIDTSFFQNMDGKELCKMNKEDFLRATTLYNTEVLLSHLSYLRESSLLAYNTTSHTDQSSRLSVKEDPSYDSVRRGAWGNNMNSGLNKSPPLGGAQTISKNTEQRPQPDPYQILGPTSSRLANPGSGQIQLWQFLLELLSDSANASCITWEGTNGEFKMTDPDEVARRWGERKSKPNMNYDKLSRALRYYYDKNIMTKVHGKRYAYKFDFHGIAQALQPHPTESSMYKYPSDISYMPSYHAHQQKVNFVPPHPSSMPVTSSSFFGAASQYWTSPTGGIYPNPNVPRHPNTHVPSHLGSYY
# Method in brief: (§1)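 GST fusions of human transcription factors were expressed in yeast and captured with glutathione beads. Once given DNA barcodes and pooled alongside a tag-only sample, they were incubated for 30 min at room temperature with 200 nmole of a random double-stranded 16-mer DNA library in Tris/NaCl/DTT/glycerol buffer, then washed, crosslinked (0.1% formaldehyde), proximity-ligated, PCR-amplified and sequenced on an Illumina NextSeq500. The binding signal of each hexamer is its read frequency for a factor divided by its frequency for the tag-only sample.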
# [2] = target: T2, ELK1 (Homo sapiens, UniProt P19419 1-428); conditions: protein: recombinant; tags: N-terminal GST; dsDNA, one strand shown
# T2 sequence: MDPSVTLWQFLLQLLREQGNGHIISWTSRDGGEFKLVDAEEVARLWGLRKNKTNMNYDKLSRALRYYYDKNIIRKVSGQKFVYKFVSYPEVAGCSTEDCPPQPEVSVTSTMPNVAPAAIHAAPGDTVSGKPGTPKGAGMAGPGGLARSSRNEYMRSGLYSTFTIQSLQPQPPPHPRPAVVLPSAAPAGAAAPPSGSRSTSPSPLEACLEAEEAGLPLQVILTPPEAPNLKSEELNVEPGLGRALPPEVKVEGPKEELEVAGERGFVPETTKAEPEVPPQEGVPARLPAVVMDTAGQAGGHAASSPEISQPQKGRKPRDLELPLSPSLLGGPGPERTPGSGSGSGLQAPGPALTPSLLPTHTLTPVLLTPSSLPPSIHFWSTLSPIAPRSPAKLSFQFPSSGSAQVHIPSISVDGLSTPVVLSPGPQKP
# Method in brief: as §1
# [3] = target: T3, GABPA (Homo sapiens, UniProt Q06546 1-454); conditions: protein: recombinant; tags: N-terminal GST; dsDNA, one strand shown
# T3 sequence: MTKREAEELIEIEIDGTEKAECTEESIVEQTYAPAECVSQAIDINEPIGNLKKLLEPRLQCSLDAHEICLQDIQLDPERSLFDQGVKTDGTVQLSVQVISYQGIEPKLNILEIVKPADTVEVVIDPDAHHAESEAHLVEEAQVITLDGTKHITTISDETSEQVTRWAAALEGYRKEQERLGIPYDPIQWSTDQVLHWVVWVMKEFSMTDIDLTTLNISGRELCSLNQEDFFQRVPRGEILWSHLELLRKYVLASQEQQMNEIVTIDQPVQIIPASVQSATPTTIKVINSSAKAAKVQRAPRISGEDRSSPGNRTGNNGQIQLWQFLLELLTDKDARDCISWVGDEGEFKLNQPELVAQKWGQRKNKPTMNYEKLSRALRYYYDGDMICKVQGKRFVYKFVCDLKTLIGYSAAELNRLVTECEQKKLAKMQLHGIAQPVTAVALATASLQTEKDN
# Method in brief: as §1
# [4] = target: T4, ERG (Homo sapiens, UniProt P11308 1-479); conditions: protein: recombinant; tags: N-terminal GST; dsDNA, one strand shown
# T4 sequence: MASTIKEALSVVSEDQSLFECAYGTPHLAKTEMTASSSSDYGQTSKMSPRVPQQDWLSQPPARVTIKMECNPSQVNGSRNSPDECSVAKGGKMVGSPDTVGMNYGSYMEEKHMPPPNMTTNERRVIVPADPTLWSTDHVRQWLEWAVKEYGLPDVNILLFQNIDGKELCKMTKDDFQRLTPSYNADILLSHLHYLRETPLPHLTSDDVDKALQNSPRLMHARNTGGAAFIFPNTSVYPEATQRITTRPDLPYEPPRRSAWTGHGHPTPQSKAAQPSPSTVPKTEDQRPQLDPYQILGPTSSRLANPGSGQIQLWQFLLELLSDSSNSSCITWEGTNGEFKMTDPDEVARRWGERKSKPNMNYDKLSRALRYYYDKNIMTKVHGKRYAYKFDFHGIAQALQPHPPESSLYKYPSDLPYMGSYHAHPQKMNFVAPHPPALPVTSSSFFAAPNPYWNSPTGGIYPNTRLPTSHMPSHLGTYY
# Method in brief: as §1
# [5] = target: ELF1 (Homo sapiens, UniProt P32519 1-619); conditions: protein: recombinant; tags: N-terminal GST; dsDNA, one strand shown
# Method in brief: as §1
# [6] = target: T5, EHF (Homo sapiens, UniProt Q9NZC4 1-300); conditions: protein: recombinant; tags: N-terminal GST; dsDNA, one strand shown
# T5 sequence: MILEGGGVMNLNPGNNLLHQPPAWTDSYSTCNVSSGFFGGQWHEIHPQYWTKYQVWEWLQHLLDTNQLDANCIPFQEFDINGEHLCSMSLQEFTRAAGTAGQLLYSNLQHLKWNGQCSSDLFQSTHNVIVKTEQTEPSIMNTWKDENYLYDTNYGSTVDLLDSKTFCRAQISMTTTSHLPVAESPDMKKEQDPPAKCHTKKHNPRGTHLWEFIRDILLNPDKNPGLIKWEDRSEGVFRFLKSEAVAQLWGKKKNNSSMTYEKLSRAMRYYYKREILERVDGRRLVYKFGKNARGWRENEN
# Method in brief: as §1
# [7] = target: SPI1 (Homo sapiens, UniProt P17947 1-270); conditions: protein: recombinant; tags: N-terminal GST; dsDNA, one strand shown
# Method in brief: as §1
# [8] = target: SPIB (Homo sapiens, UniProt Q01892 1-262); conditions: protein: recombinant; tags: N-terminal GST; dsDNA, one strand shown
# Method in brief: as §1
# [9] = target: T6, ELK3 (Homo sapiens, UniProt P41970 1-407); conditions: protein: recombinant; tags: N-terminal GST; dsDNA, one strand shown
# T6 sequence: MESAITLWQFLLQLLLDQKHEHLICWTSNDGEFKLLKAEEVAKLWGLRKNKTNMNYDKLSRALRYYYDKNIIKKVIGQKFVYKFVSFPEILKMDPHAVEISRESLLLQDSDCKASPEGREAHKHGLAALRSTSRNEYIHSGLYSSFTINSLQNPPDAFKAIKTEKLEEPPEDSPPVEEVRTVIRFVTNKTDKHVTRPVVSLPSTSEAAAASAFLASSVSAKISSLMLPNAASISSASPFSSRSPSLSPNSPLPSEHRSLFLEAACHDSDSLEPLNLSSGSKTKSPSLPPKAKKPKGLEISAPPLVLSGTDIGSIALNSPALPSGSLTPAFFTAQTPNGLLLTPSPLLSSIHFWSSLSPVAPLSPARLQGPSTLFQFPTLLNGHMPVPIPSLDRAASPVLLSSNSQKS
# Method in brief: as §1
# [10] = target: T7, FEV (Homo sapiens, UniProt Q99581 1-238); conditions: protein: recombinant; tags: N-terminal GST; dsDNA, one strand shown
# T7 sequence: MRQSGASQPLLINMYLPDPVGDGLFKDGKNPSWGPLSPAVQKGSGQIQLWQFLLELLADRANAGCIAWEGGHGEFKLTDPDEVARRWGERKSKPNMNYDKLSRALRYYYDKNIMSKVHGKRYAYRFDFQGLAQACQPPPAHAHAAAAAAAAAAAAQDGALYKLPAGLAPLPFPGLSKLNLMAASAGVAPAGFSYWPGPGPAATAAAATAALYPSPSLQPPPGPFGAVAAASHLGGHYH
# Method in brief: as §1
# [11] = target: ETV5 (Homo sapiens, UniProt P41161 1-510); conditions: protein: recombinant; tags: N-terminal GST; dsDNA, one strand shown
# Method in brief: as §1
# [12] = target: HSF1 (Homo sapiens, UniProt Q00613 1-529); conditions: protein: recombinant; tags: N-terminal GST; chain copies: 3; dsDNA, one strand shown
# Method in brief: as §1
# [13] = target: T8, SPIC (Homo sapiens, UniProt Q8N5J4 1-248); conditions: protein: recombinant; tags: N-terminal GST; dsDNA, one strand shown
# T8 sequence: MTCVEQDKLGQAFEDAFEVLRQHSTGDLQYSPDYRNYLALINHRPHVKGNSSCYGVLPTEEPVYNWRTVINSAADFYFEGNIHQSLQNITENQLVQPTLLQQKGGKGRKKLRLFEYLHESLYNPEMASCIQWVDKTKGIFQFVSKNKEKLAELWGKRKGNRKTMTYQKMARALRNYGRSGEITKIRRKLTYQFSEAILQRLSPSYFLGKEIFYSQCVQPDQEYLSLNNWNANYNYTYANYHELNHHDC
# Method in brief: as §1
# [14] = target: ELF4 (Homo sapiens, UniProt Q99607 1-663); conditions: protein: recombinant; tags: N-terminal GST; dsDNA, one strand shown
# Method in brief: as §1
# [15] = target: T9, ELK4 (Homo sapiens, UniProt P28324-2 1-405); conditions: protein: recombinant; tags: N-terminal GST; dsDNA, one strand shown
# T9 sequence: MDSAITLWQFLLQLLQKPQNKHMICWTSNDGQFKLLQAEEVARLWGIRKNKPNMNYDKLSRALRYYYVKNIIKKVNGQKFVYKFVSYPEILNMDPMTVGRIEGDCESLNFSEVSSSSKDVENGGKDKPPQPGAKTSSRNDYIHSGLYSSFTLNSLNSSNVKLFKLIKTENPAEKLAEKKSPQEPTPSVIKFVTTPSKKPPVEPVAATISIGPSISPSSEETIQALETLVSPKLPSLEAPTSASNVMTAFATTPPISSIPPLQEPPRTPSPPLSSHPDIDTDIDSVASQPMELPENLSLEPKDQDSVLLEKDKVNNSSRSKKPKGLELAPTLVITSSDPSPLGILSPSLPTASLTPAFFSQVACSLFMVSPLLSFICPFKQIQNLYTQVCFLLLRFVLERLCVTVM
# Method in brief: as §1
# [16] = target: T10, ETV2 (Homo sapiens, UniProt O00321 1-342); conditions: protein: recombinant; tags: N-terminal GST; dsDNA, one strand shown
# T10 sequence: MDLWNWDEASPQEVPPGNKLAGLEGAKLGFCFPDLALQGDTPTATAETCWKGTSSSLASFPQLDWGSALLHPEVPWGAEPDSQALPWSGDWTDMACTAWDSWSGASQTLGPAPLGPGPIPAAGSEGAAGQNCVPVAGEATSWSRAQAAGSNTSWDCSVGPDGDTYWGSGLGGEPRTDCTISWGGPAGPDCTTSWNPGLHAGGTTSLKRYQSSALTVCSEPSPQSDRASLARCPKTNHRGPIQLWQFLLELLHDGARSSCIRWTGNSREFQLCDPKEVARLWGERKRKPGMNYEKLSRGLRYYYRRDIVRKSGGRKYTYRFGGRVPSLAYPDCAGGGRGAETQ
# Method in brief: as §1
# [17] = target: T11, ELF3 (Homo sapiens, UniProt P78545 1-371); conditions: protein: recombinant; tags: N-terminal GST; dsDNA, one strand shown
# T11 sequence: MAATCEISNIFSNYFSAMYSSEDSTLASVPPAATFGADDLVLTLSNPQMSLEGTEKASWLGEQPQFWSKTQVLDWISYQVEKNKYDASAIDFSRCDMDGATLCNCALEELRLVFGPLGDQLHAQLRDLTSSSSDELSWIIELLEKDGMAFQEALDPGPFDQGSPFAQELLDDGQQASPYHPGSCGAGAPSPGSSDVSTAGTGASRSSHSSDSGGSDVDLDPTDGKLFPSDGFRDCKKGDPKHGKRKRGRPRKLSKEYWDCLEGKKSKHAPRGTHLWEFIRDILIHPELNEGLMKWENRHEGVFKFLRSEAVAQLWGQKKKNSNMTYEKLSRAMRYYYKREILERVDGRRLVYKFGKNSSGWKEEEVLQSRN
# Method in brief: as §1
# [18] = target: CRX (Homo sapiens, UniProt O43186 1-299); conditions: protein: recombinant; tags: N-terminal GST; dsDNA, one strand shown
# Method in brief: as §1
# [19] = target: ETV1 (Homo sapiens, UniProt P50549 1-477); conditions: protein: recombinant; tags: N-terminal GST; dsDNA, one strand shown
# Method in brief: as §1
# ETV1, sequence (P50549 whole entry): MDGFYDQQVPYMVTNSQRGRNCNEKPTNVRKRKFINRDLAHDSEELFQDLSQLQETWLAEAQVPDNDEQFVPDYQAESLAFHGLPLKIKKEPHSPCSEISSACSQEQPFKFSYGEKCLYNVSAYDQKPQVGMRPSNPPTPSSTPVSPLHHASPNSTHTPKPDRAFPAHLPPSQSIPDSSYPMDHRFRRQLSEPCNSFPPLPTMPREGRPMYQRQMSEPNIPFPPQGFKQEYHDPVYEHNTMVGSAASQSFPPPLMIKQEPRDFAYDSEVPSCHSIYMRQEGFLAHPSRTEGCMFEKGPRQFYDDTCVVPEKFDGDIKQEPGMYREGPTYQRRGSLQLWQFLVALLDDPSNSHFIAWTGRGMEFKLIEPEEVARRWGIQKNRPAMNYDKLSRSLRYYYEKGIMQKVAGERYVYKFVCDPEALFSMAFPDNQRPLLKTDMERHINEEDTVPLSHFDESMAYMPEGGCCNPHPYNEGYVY
# ELF4, sequence (Q99607 whole entry): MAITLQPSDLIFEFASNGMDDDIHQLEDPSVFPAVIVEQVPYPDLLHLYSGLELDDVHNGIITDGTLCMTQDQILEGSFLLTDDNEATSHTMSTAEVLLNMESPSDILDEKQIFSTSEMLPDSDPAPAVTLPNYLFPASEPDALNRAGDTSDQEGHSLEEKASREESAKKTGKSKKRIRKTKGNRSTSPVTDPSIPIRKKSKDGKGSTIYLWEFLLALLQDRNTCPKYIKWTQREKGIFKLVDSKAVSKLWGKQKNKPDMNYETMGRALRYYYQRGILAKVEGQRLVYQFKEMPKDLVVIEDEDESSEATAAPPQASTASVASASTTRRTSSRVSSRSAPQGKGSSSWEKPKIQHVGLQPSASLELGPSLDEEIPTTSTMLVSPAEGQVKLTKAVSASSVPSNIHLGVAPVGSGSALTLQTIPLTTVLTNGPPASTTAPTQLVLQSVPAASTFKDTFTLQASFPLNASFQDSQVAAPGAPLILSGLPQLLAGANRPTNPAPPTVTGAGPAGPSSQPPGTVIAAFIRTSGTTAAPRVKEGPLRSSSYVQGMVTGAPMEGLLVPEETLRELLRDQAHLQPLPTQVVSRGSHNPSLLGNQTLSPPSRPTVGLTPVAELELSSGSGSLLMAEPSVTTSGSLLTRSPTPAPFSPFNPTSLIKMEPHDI
# ELF1, sequence (P32519 whole entry): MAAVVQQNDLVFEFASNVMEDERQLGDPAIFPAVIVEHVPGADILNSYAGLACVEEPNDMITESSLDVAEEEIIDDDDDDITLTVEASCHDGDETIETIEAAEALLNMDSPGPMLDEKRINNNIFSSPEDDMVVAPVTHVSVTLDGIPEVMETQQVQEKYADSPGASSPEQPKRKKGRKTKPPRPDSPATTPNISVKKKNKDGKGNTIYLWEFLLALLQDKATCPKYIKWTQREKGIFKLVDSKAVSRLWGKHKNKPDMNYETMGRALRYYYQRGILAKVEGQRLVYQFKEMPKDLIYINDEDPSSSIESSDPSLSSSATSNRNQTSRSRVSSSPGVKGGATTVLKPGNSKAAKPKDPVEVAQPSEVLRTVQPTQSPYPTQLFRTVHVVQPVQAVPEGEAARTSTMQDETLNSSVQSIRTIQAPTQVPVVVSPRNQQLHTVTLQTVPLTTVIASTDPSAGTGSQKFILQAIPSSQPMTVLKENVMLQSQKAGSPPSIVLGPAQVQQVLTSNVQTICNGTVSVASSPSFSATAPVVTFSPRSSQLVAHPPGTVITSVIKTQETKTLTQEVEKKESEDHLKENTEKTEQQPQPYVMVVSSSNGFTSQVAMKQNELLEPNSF
# SPIB, sequence (Q01892 whole entry): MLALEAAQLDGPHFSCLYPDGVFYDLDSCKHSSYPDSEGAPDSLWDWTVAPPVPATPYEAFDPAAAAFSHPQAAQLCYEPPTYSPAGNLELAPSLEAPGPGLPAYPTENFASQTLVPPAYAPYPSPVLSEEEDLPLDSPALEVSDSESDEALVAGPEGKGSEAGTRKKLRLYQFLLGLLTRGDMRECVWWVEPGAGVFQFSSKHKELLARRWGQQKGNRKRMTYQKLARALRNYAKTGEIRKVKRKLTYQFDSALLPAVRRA
# CRX, sequence (O43186 whole entry): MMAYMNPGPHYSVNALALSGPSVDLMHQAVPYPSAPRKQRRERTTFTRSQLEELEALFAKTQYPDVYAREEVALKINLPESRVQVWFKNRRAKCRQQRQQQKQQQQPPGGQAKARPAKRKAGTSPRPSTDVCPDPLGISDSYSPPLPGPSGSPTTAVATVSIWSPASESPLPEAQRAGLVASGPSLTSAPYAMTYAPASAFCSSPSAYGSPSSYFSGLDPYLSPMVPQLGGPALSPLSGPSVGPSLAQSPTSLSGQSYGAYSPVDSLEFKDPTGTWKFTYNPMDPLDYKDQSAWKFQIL
# HSF1, sequence (Q00613 whole entry): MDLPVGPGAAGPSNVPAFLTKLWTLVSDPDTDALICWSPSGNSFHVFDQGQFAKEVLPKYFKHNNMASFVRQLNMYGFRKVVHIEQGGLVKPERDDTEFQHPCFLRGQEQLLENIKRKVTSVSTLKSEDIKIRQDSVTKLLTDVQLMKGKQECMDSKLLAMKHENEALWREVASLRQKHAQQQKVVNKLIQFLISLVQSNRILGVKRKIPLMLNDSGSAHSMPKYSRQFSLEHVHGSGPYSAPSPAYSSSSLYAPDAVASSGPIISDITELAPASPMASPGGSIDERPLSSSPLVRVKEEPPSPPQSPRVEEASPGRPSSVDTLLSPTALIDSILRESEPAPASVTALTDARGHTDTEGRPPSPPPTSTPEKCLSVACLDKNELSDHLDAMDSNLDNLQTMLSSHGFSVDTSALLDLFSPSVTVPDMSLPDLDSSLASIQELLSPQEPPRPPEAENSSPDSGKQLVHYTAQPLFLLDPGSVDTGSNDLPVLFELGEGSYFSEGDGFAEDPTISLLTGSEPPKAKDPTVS
# ETV5, sequence (P41161 whole entry): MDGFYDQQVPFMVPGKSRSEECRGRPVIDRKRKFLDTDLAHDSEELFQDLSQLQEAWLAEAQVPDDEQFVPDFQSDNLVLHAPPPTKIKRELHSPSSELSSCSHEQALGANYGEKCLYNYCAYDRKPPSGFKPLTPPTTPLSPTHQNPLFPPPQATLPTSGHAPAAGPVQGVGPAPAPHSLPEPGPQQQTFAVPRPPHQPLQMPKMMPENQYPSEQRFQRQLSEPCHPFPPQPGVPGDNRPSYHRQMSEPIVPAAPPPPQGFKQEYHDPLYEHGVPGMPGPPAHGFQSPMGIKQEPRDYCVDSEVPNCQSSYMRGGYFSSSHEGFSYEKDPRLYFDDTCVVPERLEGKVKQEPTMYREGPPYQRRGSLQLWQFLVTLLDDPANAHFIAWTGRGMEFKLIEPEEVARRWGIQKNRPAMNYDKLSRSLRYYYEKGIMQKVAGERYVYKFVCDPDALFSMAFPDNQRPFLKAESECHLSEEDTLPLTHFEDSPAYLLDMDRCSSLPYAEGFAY
sequence,measurement,setting,value
ACCTTT,binding signal,[1],"1.52 fold enrichment (6-mer frequency, TF over GST control)"
same,binding signal,[2],"1.33 fold enrichment (6-mer frequency, TF over GST control)"
same,binding signal,[3],"1.47 fold enrichment (6-mer frequency, TF over GST control)"
same,binding signal,[4],"1.38 fold enrichment (6-mer frequency, TF over GST control)"
same,binding signal,[5],"1.47 fold enrichment (6-mer frequency, TF over GST control)"
same,binding signal,[6],"1.38 fold enrichment (6-mer frequency, TF over GST control)"
same,binding signal,[7],"1.49 fold enrichment (6-mer frequency, TF over GST control)"
same,binding signal,[8],"1.45 fold enrichment (6-mer frequency, TF over GST control)"
same,binding signal,[9],"1.35 fold enrichment (6-mer frequency, TF over GST control)"
same,binding signal,[10],"1.45 fold enrichment (6-mer frequency, TF over GST control)"
same,binding signal,[11],"1.36 fold enrichment (6-mer frequency, TF over GST control)"
same,binding signal,[12],"1.36 fold enrichment (6-mer frequency, TF over GST control)"
same,binding signal,[13],"1.58 fold enrichment (6-mer frequency, TF over GST control)"
same,binding signal,[14],"1.42 fold enrichment (6-mer frequency, TF over GST control)"
same,binding signal,[15],"1.49 fold enrichment (6-mer frequency, TF over GST control)"
same,binding signal,[16],"1.31 fold enrichment (6-mer frequency, TF over GST control)"
same,binding signal,[17],"1.32 fold enrichment (6-mer frequency, TF over GST control)"
same,binding signal,[18],"1.3 fold enrichment (6-mer frequency, TF over GST control)"
same,binding signal,[19],"1.43 fold enrichment (6-mer frequency, TF over GST control)"
